According to paper PMC5540273 (PLoS ONE, 2017):

How the values were obtained:
Details in all cases: concentration: 1 μM, replicates: in singlicate; n = 1
PFTK1 = tested on: T1, PFTK1
T1 construct: gene CDK14

PHKG1 = tested on: PHKG1
PHKG2 = tested on: PHKG2
PIK3C2B = tested on: PIK3C2B
PIK3C2G = tested on: PIK3C2G
PIK3CA = tested on: PIK3CA
PIK3CB = tested on: PIK3CB
PIK3CD = tested on: PIK3CD
PIK3CG = tested on: PIK3CG
PIK4CB = tested on: T2, PIK4CB
T2 construct: gene PI4KB
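Further: KINOMEscan kinase panel screen.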

SMILES: O=c1cc(N2CCOCC2)nc2n(Cc3cccc(Cl)c3Cl)c(C3CC3)nn12 [GSK2358994]
- %Inh (PFTK1): 0%
- %Inh (PHKG1): 8%
- %Inh (PHKG2): 0%
- %Inh (PIK3C2B): 70%
- %Inh (PIK3C2G): 64%
- %Inh (PIK3CA): 8%
- %Inh (PIK3CB): 100%
- %Inh (PIK3CD): 82%
- %Inh (PIK3CG): 45%
- %Inh (PIK4CB): 0%

SMILES: O=c1cc(N2CCOCC2)nc2n(Cc3cccc(C(F)(F)F)c3)ccn12 [GSK2297543]
- %Inh (PFTK1): 12%
- %Inh (PHKG1): 0%
- %Inh (PHKG2): 4%
- %Inh (PIK3C2B): 0%
- %Inh (PIK3C2G): 0%
- %Inh (PIK3CA): 0%
- %Inh (PIK3CB): 96.5%
- %Inh (PIK3CD): 28%
- %Inh (PIK3CG): 8%
- %Inh (PIK4CB): 0%

SMILES: COc1ccc(Nc2nccc(N3CCC(NC(=O)Nc4cccc(C(C)=O)c4)C3)n2)cc1 (stereo not drawn) [GSK1379731]
- %Inh (PFTK1): 3%
- %Inh (PHKG1): 0%
- %Inh (PHKG2): 0%
- %Inh (PIK3C2B): 0%
- %Inh (PIK3C2G): 0%
- %Inh (PIK3CA): 0%
- %Inh (PIK3CB): 0%
- %Inh (PIK3CD): 0%
- %Inh (PIK3CG): 0%
- %Inh (PIK4CB): 0%

SMILES: CN(C(=O)c1ccc(-c2cc(-c3c[nH]nc3-c3ccccn3)ccn2)cc1)C1CCOCC1 [GW810083]
- %Inh (PFTK1): 0%
- %Inh (PHKG1): 1%
- %Inh (PHKG2): 12%
- %Inh (PIK3C2B): 0%
- %Inh (PIK3C2G): 10%
- %Inh (PIK3CA): 0%
- %Inh (PIK3CB): 0%
- %Inh (PIK3CD): 1%
- %Inh (PIK3CG): 32%
- %Inh (PIK4CB): 40%

SMILES: NS(=O)(=O)CCc1cccc(Nc2nccc(-c3c(-c4cccc(NC(=O)c5c(F)cccc5F)c4)nn4ccccc34)n2)c1 [GSK336735]
- %Inh (PFTK1): 26%
- %Inh (PHKG1): 0%
- %Inh (PHKG2): 4%
- %Inh (PIK3C2B): 0%
- %Inh (PIK3C2G): 0%
- %Inh (PIK3CA): 0%
- %Inh (PIK3CB): 0%
- %Inh (PIK3CD): 0%
- %Inh (PIK3CG): 0%
- %Inh (PIK4CB): 0%

SMILES: Nc1nc(-c2ccc3c(N)n[nH]c3c2)cc(N2CCCC2)n1 [GSK2227430]
- %Inh (PFTK1): 0%
- %Inh (PHKG1): 0%
- %Inh (PHKG2): 0%
- %Inh (PIK3C2B): 0%
- %Inh (PIK3C2G): 0%
- %Inh (PIK3CA): 0%
- %Inh (PIK3CB): 0%
- %Inh (PIK3CD): 0%
- %Inh (PIK3CG): 0%
- %Inh (PIK4CB): 14%

SMILES: CCn1cnc2c(N)ncnc21 [GW345098]
- %Inh (PFTK1): 2%
- %Inh (PHKG1): 4%
- %Inh (PHKG2): 13%
- %Inh (PIK3C2B): 27%
- %Inh (PIK3C2G): 31%
- %Inh (PIK3CA): 29%
- %Inh (PIK3CB): 0%
- %Inh (PIK3CD): 0%
- %Inh (PIK3CG): 21%
- %Inh (PIK4CB): 1%

SMILES: C[C@@H](Oc1cc(-n2cnc3ccc(NC(=O)NC(C)(C)C)cc32)sc1C(N)=O)c1ccccc1Cl [GSK346294]
- %Inh (PFTK1): 24%
- %Inh (PHKG1): 0%
- %Inh (PHKG2): 13%
- %Inh (PIK3C2B): 0%
- %Inh (PIK3C2G): 0%
- %Inh (PIK3CA): 3%
- %Inh (PIK3CB): 5%
- %Inh (PIK3CD): 0%
- %Inh (PIK3CG): 6%
- %Inh (PIK4CB): 0%

SMILES: Cc1cccc(-c2nc(Nc3ccc4ncsc4c3)c3ccccc3n2)n1 [GW867588]
- %Inh (PFTK1): 0%
- %Inh (PHKG1): 0%
- %Inh (PHKG2): 0%
- %Inh (PIK3C2B): 0%
- %Inh (PIK3C2G): 10%
- %Inh (PIK3CA): 0%
- %Inh (PIK3CB): 0%
- %Inh (PIK3CD): 30%
- %Inh (PIK3CG): 0%
- %Inh (PIK4CB): 28%

SMILES: N#Cc1ccc(-c2cc(-c3c[nH]nc3-c3ccccn3)ccn2)cc1 [GW693028]
- %Inh (PFTK1): 19%
- %Inh (PHKG1): 0%
- %Inh (PHKG2): 0%
- %Inh (PIK3C2B): 0%
- %Inh (PIK3C2G): 0%
- %Inh (PIK3CA): 0%
- %Inh (PIK3CB): 0%
- %Inh (PIK3CD): 0%
- %Inh (PIK3CG): 0%
- %Inh (PIK4CB): 0%

SMILES: Cc1nnc(-c2ccc3occ(-c4ccc(C(C)O)cc4)c3c2)o1 (stereo not drawn)
- %Inh (PFTK1): 1%
- %Inh (PHKG1): 9%
- %Inh (PHKG2): 16%
- %Inh (PIK3C2B): 18%
- %Inh (PIK3C2G): 23%
- %Inh (PIK3CA): 9%
- %Inh (PIK3CB): 18%
- %Inh (PIK3CD): 0%
- %Inh (PIK3CG): 25%
- %Inh (PIK4CB): 0%

SMILES: CC(C)(C)n1cnc2c(N)ncnc21 [SKF-97359]
- %Inh (PFTK1): 0%
- %Inh (PHKG1): 14%
- %Inh (PHKG2): 24%
- %Inh (PIK3C2B): 0%
- %Inh (PIK3C2G): 0%
- %Inh (PIK3CA): 0%
- %Inh (PIK3CB): 0%
- %Inh (PIK3CD): 0%
- %Inh (PIK3CG): 0%
- %Inh (PIK4CB): 25%

SMILES: Cc1c(Cn2c(C)nn3c(=O)cc(N4CCOC(C)C4)nc23)cccc1C(F)(F)F (stereo not drawn) [GSK2344444]
- %Inh (PFTK1): 48%
- %Inh (PHKG1): 0%
- %Inh (PHKG2): 0%
- %Inh (PIK3C2B): 31%
- %Inh (PIK3C2G): 24%
- %Inh (PIK3CA): 5%
- %Inh (PIK3CB): 97.4%
- %Inh (PIK3CD): 92.7%
- %Inh (PIK3CG): 64%
- %Inh (PIK4CB): 0%

SMILES: Cl.Oc1cccc(Nc2ccnc3cc(-c4ccncc4)ccc23)c1 [GW494601]
- %Inh (PFTK1): 12%
- %Inh (PHKG1): 0%
- %Inh (PHKG2): 0%
- %Inh (PIK3C2B): 13%
- %Inh (PIK3C2G): 2%
- %Inh (PIK3CA): 0%
- %Inh (PIK3CB): 0%
- %Inh (PIK3CD): 22%
- %Inh (PIK3CG): 0%
- %Inh (PIK4CB): 0%

SMILES: Cc1cn2c(=O)cc(N3CCOCC3)nc2n1Cc1cccc(Cl)c1Cl [GSK2334006]
- %Inh (PFTK1): 0%
- %Inh (PHKG1): 14%
- %Inh (PHKG2): 14%
- %Inh (PIK3C2B): 36%
- %Inh (PIK3C2G): 1%
- %Inh (PIK3CA): 3%
- %Inh (PIK3CB): 88%
- %Inh (PIK3CD): 100%
- %Inh (PIK3CG): 22%
- %Inh (PIK4CB): 0%
